Results: PubChem BioAssay AID1159580 (chemical genetic matrix, 2015)
Where “and” joins values, the source holds several entries; their conditions need not be identical. Equal values may be shown once. Screen size: about 5,500 compounds; about 2,000 (36%) were called active. Inconclusive results (about 18%) are left out. Rule as the data show it: active = normalized growth mostly below about 0.91 (no sharp cut-off); inconclusive = no clear call, values can overlap the other calls; inactive = mostly above about 0.92. The list shows a part of the results.

Experiment: chemical genetic growth profiling, strain panel (AID 1159580);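 also: tested at 20 µM; growth read once vehicle control cultures reached saturation at 30 °C; 1 = growth at the plate median or of vehicle wells; lower values mean less growth of the strain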
Settings: S. cerevisiae deletion strains, growth OD

Measured: normalized growth

Oc1c(Cl)cc(Cl)c(Cl)c1Cc1c(O)c(Cl)cc(Cl)c1Cl
active: locus YAL021C, strain ccr4, stronger effect = lower value 0.0649 | locus YAL026C, strain drs2, stronger effect = lower value 0.0639 | locus YAL030W, strain snc1, stronger effect = lower value 0.0572 | locus YBL061C, strain skt5, stronger effect = lower value 0.0628 | locus YBR009C, strain hhf1, stronger effect = lower value 0.0575 | locus YBR021W, strain FUR4, stronger effect = lower value 0.0863 | locus YBR023C, strain chs3, stronger effect = lower value 0.0623 | locus YBR171W, strain sec66, stronger effect = lower value 0.0838 | locus YBR229C, strain ROT2, stronger effect = lower value 0.0457 | locus YBR231C, strain swc5, stronger effect = lower value 0.0612 | locus YBR279W, strain paf1, stronger effect = lower value 0.0633 | locus YCL011C, strain gbp2, stronger effect = lower value 0.0558 | locus YCL016C, strain dcc1, stronger effect = lower value 0.0684 | locus YCL029C, strain bik1, stronger effect = lower value 0.0602 | locus YCL061C, strain MRC1, stronger effect = lower value 0.064 | locus YCL069W, strain vba3, stronger effect = lower value 0.0605 | locus YCR088W, strain abp1, stronger effect = lower value 0.0632 | locus YDL005C, strain med2, stronger effect = lower value 0.0765 | locus YDL035C, strain GPR1, stronger effect = lower value 0.0447 | locus YDL040C, strain nat1, stronger effect = lower value 0.0596 | locus YDL074C, strain BRE1, stronger effect = lower value 0.0681 | locus YDL101C, strain DUN1, stronger effect = lower value 0.0525 | locus YDL185W, strain tfp1, stronger effect = lower value 0.0761 | locus YDL192W, strain arf1, stronger effect = lower value 0.0596 | locus YDR001C, strain nth1, stronger effect = lower value 0.0623 | locus YDR069C, strain doa4, stronger effect = lower value 0.0643 | locus YDR101C, strain arx1, stronger effect = lower value 0.0573 | locus YDR137W, strain rgp1, stronger effect = lower value 0.108 | locus YDR159W, strain sac3, stronger effect = lower value 0.111 | locus YDR162C, strain NBP2, stronger effect = lower value 0.0454 | locus YDR195W, strain ref2 0.126 | locus YDR297W, strain sur2, stronger effect = lower value 0.0566 | locus YDR318W, strain mcm21, stronger effect = lower value 0.0637 | locus YDR334W, strain swr1, stronger effect = lower value 0.0669 | locus YDR335W, strain msn5, stronger effect = lower value 0.061 | locus YDR388W, stronger effect = lower value 0.0571 | locus YDR392W, strain spt3, stronger effect = lower value 0.0734 | locus YDR502C, strain sam2, stronger effect = lower value 0.0651 | locus YEL003W, strain gim4, stronger effect = lower value 0.0558 | locus YEL037C, strain rad23, stronger effect = lower value 0.0567 | locus YEL061C, strain CIN8 (second series), stronger effect = lower value 0.0634 | locus YEL061C, strain CIN8, stronger effect = lower value 0.0485 | locus YER015W, strain faa2, stronger effect = lower value 0.065 | locus YER016W, strain bim1, stronger effect = lower value 0.0638 | locus YER110C, stronger effect = lower value 0.0729 | locus YER111C, strain swi4, stronger effect = lower value 0.0725 | locus YER155C, strain BEM2 (second series), stronger effect = lower value 0.0878 | locus YER155C, strain BEM2, stronger effect = lower value 0.0604 | locus YER167W, strain BCK2, stronger effect = lower value 0.0476 | locus YFR010W, strain ubp6, stronger effect = lower value 0.0712 | locus YGL078C, strain dbp3, stronger effect = lower value 0.108 | locus YGL086W, strain mad1, stronger effect = lower value 0.0548 | locus YGL167C, strain pmr1, stronger effect = lower value 0.0813 | locus YGL173C, strain kem1, stronger effect = lower value 0.0685 | locus YGL227W, strain vid30, stronger effect = lower value 0.0622 | locus YGL240W, strain doc1, stronger effect = lower value 0.0737 | locus YGL248W, strain PDE1, stronger effect = lower value 0.0447 | locus YGL253W, strain hxk2, stronger effect = lower value 0.0537 | locus YGR135W, strain pre9, stronger effect = lower value 0.0633 | locus YGR252W, strain gcn5, stronger effect = lower value 0.179 | locus YHR013C, strain ard1, stronger effect = lower value 0.108 | locus YHR027C, strain rpn1, stronger effect = lower value 0.0624 | locus YHR030C, strain SLT2, stronger effect = lower value 0.0509 and 0.0952 | locus YHR079C, strain IRE1 (second series), stronger effect = lower value 0.0571 | locus YHR079C, strain IRE1, stronger effect = lower value 0.137 | locus YHR094C, strain hxt1, stronger effect = lower value 0.0585 | locus YHR129C, strain ARP1, stronger effect = lower value 0.0547 | locus YHR142W, strain chs7, stronger effect = lower value 0.0728 | locus YHR200W, strain rpn10, stronger effect = lower value 0.0603 | locus YIL066C, strain RNR3, stronger effect = lower value 0.0457 | locus YIL073C, strain SPO22, stronger effect = lower value 0.0959 | locus YIL125W, strain kgd1, stronger effect = lower value 0.0781 | locus YIR030C, strain dcg1, stronger effect = lower value 0.0579 | locus YJL092W, strain hpr5, stronger effect = lower value 0.0606 | locus YJL095W, strain BCK1 (second series), stronger effect = lower value 0.0579 | locus YJL095W, strain BCK1, stronger effect = lower value 0.0575 and 0.0959 | locus YJL115W, strain asf1, stronger effect = lower value 0.0753 | locus YJL129C, strain trk1, stronger effect = lower value 0.0909 | locus YJL134W, strain LCB3, stronger effect = lower value 0.0469 | locus YJL154C, strain vps35, stronger effect = lower value 0.0611 | locus YJL164C, strain tpk1, stronger effect = lower value 0.0591 | locus YJL166W, strain qcr8, stronger effect = lower value 0.0615 | locus YJL168C, strain set2, stronger effect = lower value 0.0584 | locus YJL187C, strain SWE1 (second series), stronger effect = lower value 0.0437 | locus YJR043C, strain POL32, stronger effect = lower value 0.0543 | locus YJR066W, strain TOR1, stronger effect = lower value 0.0109 | locus YKL009W, strain mrt4, stronger effect = lower value 0.13 | locus YKL068W, stronger effect = lower value 0.0876 | locus YKL085W, strain MDH1 (second series), stronger effect = lower value 0.0638 | locus YKL085W, strain MDH1, stronger effect = lower value 0.0638 | locus YKL160W, strain elf1, stronger effect = lower value 0.0626 | locus YKL190W, strain CNB1, stronger effect = lower value 0.0457 | locus YKR001C, strain vps1, stronger effect = lower value 0.064 | locus YKR026C, strain gcn3, stronger effect = lower value 0.063 | locus YKR091W, strain srl3, stronger effect = lower value 0.058 | locus YLL001W, strain dnm1, stronger effect = lower value 0.0618 | locus YLL026W, stronger effect = lower value 0.0568 | locus YLL041C, strain sdh2, stronger effect = lower value 0.0572 | locus YLR027C, strain aat2, stronger effect = lower value 0.0557 | locus YLR039C, strain RIC1, stronger effect = lower value 0.101 | locus YLR058C, strain SHM2, stronger effect = lower value 0.0462 | locus YLR102C, strain apc9, stronger effect = lower value 0.0599 | locus YLR113W, strain HOG1, stronger effect = lower value 0.119 | locus YLR221C, strain rsa3, stronger effect = lower value 0.064 | locus YLR258W, strain gsy2, stronger effect = lower value 0.0646 | locus YLR262C, strain YPT6 (second series), stronger effect = lower value 0.0785 | locus YLR262C, strain YPT6, stronger effect = lower value 0.114 | locus YLR268W, strain sec22, stronger effect = lower value 0.0689 | locus YLR320W, strain mms22, stronger effect = lower value 0.0782 | locus YLR330W, strain CHS5, stronger effect = lower value 0.0515 | locus YLR342W, strain FKS1 (second series), stronger effect = lower value 0.0549 | locus YLR342W, strain FKS1, stronger effect = lower value 0.0674 | locus YLR357W, strain rsc2, stronger effect = lower value 0.132 | locus YLR370C, strain arc18, stronger effect = lower value 0.0635 | locus YLR371W, strain rom2, stronger effect = lower value 0.0617 | locus YLR384C, strain iki3, stronger effect = lower value 0.0627 | locus YLR418C, strain cdc73, stronger effect = lower value 0.102 | locus YML016C, strain PPZ1, stronger effect = lower value 0.0443 | locus YML032C, strain rad52, stronger effect = lower value 0.0719 | locus YML120C, strain ndi1, stronger effect = lower value 0.0723 | locus YML124C, strain tub3, stronger effect = lower value 0.0588 | locus YMR058W, strain fet3, stronger effect = lower value 0.06 | locus YMR078C, strain ctf18, stronger effect = lower value 0.0715 | locus YMR125W, strain sto1, stronger effect = lower value 0.0705 | locus YMR129W, stronger effect = lower value 0.0593 | locus YMR205C, strain PFK2, stronger effect = lower value 0.0865 | locus YMR223W, strain ubp8, stronger effect = lower value 0.064 | locus YMR231W, strain pep5, stronger effect = lower value 0.0739 | locus YMR307W, strain GAS1, stronger effect = lower value 0.095 | locus YNL067W, strain RPL9B, stronger effect = lower value 0.0449 | locus YNL071W, strain lat1, stronger effect = lower value 0.0618 | locus YNL183C, strain NPR1, stronger effect = lower value -0.000219 | locus YNL209W, strain ssb2, stronger effect = lower value 0.0615 | locus YNL233W, strain BNI4, stronger effect = lower value 0.0507 | locus YNL248C, strain rpa49, stronger effect = lower value 0.0739 | locus YNL250W, strain rad50, stronger effect = lower value 0.232 | locus YNL271C, strain bni1, stronger effect = lower value 0.0767 | locus YNL298W, strain CLA4, stronger effect = lower value 0.0832 | locus YNL307C, strain MCK1, stronger effect = lower value 0.0665 | locus YNL322C, strain KRE1 (second series), stronger effect = lower value 0.0815 | locus YNR049C, strain mso1, stronger effect = lower value 0.0574 | locus YNR052C, strain pop2, stronger effect = lower value 0.0618 | locus YOL147C, strain pex11, stronger effect = lower value 0.0569 | locus YOR001W, strain rrp6, stronger effect = lower value 0.0782 | locus YOR061W, strain CKA2, stronger effect = lower value 0.0448 | locus YOR069W, strain VPS5, stronger effect = lower value 0.0463 | locus YOR070C, strain gyp1, stronger effect = lower value 0.0582 | locus YOR080W, strain dia2, stronger effect = lower value 0.0666 | locus YOR083W, strain WHI5, stronger effect = lower value 0.065 | locus YOR106W, strain vam3, stronger effect = lower value 0.0665 | locus YOR136W, strain idh2, stronger effect = lower value 0.0719 | locus YOR144C, strain elg1, stronger effect = lower value 0.0552 | locus YOR184W, strain ser1, stronger effect = lower value 0.075 | locus YOR231W, strain MKK1, stronger effect = lower value 0.112 | locus YOR265W, strain rbl2, stronger effect = lower value 0.065 | locus YOR270C, strain vph1, stronger effect = lower value 0.0914 | locus YOR290C, strain snf2, stronger effect = lower value 0.0645 | locus YOR316C, strain cot1, stronger effect = lower value 0.0584 | locus YPL051W, strain arl3, stronger effect = lower value 0.0639 | locus YPL078C, strain atp4, stronger effect = lower value 0.0652 | locus YPL106C, strain sse1, stronger effect = lower value 0.1 | locus YPL240C, strain hsp82, stronger effect = lower value 0.0579 | locus YPL256C, strain CLN2, stronger effect = lower value 0.116 | locus YPR119W, strain clb2, stronger effect = lower value 0.0624 | locus YPR141C, strain kar3, stronger effect = lower value 0.0848 | locus YPR163C, strain tif3, stronger effect = lower value 0.0697 | locus YPR167C, strain met16, stronger effect = lower value 0.0631 | strain wtn01, stronger effect = lower value 0.0656
